Shown are actives, neighbours in structure and some others; about 1.3% of the full set was active somewhere.
Cardiac RTF inh: cardiac RTF calcium desensitization | IANBD-labeled cardiac RTF, Ca2+ fluorescence | P19429+P45379 | 0.12% of 340,000 active | AID 493244 | inhibition, % at 7.15 µM;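 active = inhibition above the mean inhibition of all tested compounds plus 3 SD, cut at about 17% in these data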;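 note: assay run at fixed EC70 calcium of 1.6 mM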
CRFR2-BP antag: blocks CRF-induced signaling of the CRF-BP/CRF-R2 complex; HEK293 CRF-R2/CRF-BP, CRF-induced calcium fluorescence; inhibition, % at 11.8 µM; 0.59% of 350,000 active; AID 588475;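 active = inhibition of the ligand-induced calcium signal above about 50% at the single tested concentration, limit read from the data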
cardiac RTF act: increases calcium sensitivity of human cardiac regulated thin filaments; IANBD-labeled TnC RTF fluorescence at EC20 calcium; 0% EC20 calcium, 100% full calcium; activation, % at 7.2 µM; 0.24% of 340,000 active;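 active = activation above the mean over all tested compounds plus 3 SD, cut at about 30% in these data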;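 note: rise in fluorescence read as greater calcium sensitivity of cardiac thin filaments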
CRFR2-BP ag: agonists of human CRF-binding protein/CRF-R2 receptor complex. 0.46% of 350,000 active. HEK293 CRF-R2/CRF-BP, calcium dye fluorescence (FLIPR); percent of saturating CRF peptide response. activation, % at 13.2 µM;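 active = activation of at least 50%, plus an integration ratio under a set limit after plate pattern correction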
A number is an active result; . = inactive; / = not tested or not shown; + = active, no number.

SMILES	Cardiac RTF inh	CRFR2-BP antag	cardiac RTF act	CRFR2-BP ag
CN(C)CCCN1C(=O)c2cccc3c([N+](=O)[O-])ccc(c23)C1=O	.	81	.	56
COc1cc(C(=O)OCC(=O)NC2CCCCCC2)ccc1OCC(C)C	.	.	.	.
CNC(=O)CN(c1cc([N+](=O)[O-])ccc1OC)S(C)(=O)=O	.	.	.	.
COCCN1CC(=O)N(c2cccc(C)c2C)C(c2ccc(Cl)cc2)C1=O (stereo not given)	.	56	.	.
CN(Cc1ccccc1)S(=O)(=O)c1nnc(NC(=O)c2ccc(F)cc2)s1	.	59	.	.
CC(=O)Nc1cc(C(C)C)c(O)c(C(C)C)c1	.	.	.	.
CCOC(=O)/C=C1/SCC(=O)N1CCOc1cccc(Br)c1	.	.	.	.
O=C(Cn1cnc2c(oc3ccccc32)c1=O)NCc1ccccc1	.	.	.	.
O=C(Nc1nnc(COc2ccc(Cl)cc2)s1)c1ccc([N+](=O)[O-])cc1	.	.	.	.
COc1ccc(-c2cc(C(=O)O)nc3ccc4ccccc4c23)cc1OC	.	58.0	.	.
CNc1nc2[nH]c(=O)c3c(c2s1)OC(N)=C(C#N)C3c1cccc(F)c1 (stereo not given)	.	.	.	103
CCOc1ccc(C2C(C#N)=C(N)N3C(=C2C#N)Sc2ccccc23)cc1 (stereo not given)	.	.	.	93
COC(=O)c1ccc(CSc2nc3ccccc3c(=O)n2-c2ccccc2)o1	.	53	.	.
COc1ccc(CCNc2nc(N3CCCCC3)nc(N3CCCCC3)n2)cc1OC	.	74.0	.	.
O=C(c1ccco1)N(Cc1cccc([N+](=O)[O-])c1)c1ccc(Br)cc1	.	82	.	.
O=Nc1nc2ncccn2c1-c1ccccc1	.	58	.	.
Cc1ccc(NC(=O)C(C)N=C2NS(=O)(=O)c3ccccc32)cc1 (stereo not given)	.	.	.	.
O=C(c1ccc([N+](=O)[O-])cc1)N(Cc1ccc(Br)cc1)N1C(=O)CCCC1=O	.	.	.	59
CCCCCC(=O)Nc1cccc(C2=NOC3(C2)C[C@H](C(N)=O)N(C(=O)CCCCC)C3)c1 (stereo not given in full)	.	.	.	.
COC(=O)C1(Cc2ccc3c(c2)CCC3)Cc2ccc3c(c2C1=O)CCC3 (stereo not given)	.	.	.	.
Cn1c(=O)c(Nc2ccc(Cl)cc2)c2c3c(cccc31)C(=O)c1ccccc1-2	/	.	/	111
CC(=O)c1sc2nsc(SCCN3CCCCC3)c2c1N	/	.	/	.
Cc1ccc(-n2c(O)c(C=Nc3ccccc3-c3n[nH]c(=S)[nH]c3=O)c3ccccc3c2=O)c(C)c1	.	53.0	.	.
Cc1cc(S(=O)(=O)Nc2ccc(C(=O)NCC3(N(C)C)CCCCC3)cc2)ccc1F	.	.	.	.
COC(=O)c1ccc(CNC(=O)COC(=O)C23CC4CC(CC(C4)C2)C3)cc1	.	.	.	.
SMILES	Cardiac RTF inh	CRFR2-BP antag	cardiac RTF act	CRFR2-BP ag
CCOC(=O)/C(C#N)=C\c1cc(C)n(-c2ccccc2)c1C	.	.	.	.
CC(C)COc1ccc(CNC(=S)Nc2ccccc2)cc1Cl	.	107	.	.
Cc1ccc2nc3c(cc(C(=O)NCc4ccco4)c(=N)n3C3CCCC3)c(=O)n2c1	.	/	.	/
O=C(Nc1ccc(S(=O)(=O)C(F)F)cc1)c1ccc2c(=O)n3c(nc2c1)CCC3	.	.	.	.
O=C(O)c1ccc(-c2nc(-c3ccc(Cl)cc3Cl)cs2)cc1	.	67.3	.	.
CCOc1ccc(/C=N/NC(=O)C(C)N(c2ccc(OC)cc2)S(C)(=O)=O)cc1OCC (stereo not given)	.	55	.	.
CCN1/C(=C/c2ccc3cc(C)ccc3[n+]2CC)Sc2ccccc21	.	.	46.9	154.7
CC(C)OCCCNC(=O)c1cn(C)c2ccc(S(=O)(=O)N3CCCC3)cc2c1=O	.	.	.	.
Cn1c(=O)n(Cc2ccccc2F)c2ccccc21	.	.	.	.
O=C(Cc1ccccc1)NCC(=O)OC(c1ccccc1)c1ccccc1	.	82	.	.
Cc1ccc2oc(=O)c(/C=C(\O)c3ccco3)nc2c1	.	.	.	147
Cc1cc(C)c2c(N)c(C(=O)c3ccc(Cl)cc3)sc2n1	.	.	.	.
C/C=C/C(=O)Nc1cccc(C2=NOC3(C2)C[C@@H](C(N)=O)N(C(=O)c2cc([N+](=O)[O-])cc([N+](=O)[O-])c2C)C3)c1 (stereo not given in full)	.	.	.	232.2
C[C@H](O)[C@@H]1C(=O)N2CCc3ccc(N4CCN(C)CC4)cc3[C@@H]2C[C@@H]1N(C)C(=O)c1ccc(C#N)cc1	.	.	.	.
COc1ccccc1NC(=O)Nc1cccnc1	.	.	.	.
COc1ccc([N+](=O)[O-])cc1N(CC(=O)NCCCOC(C)C)S(C)(=O)=O	.	60	.	.
CSc1ccccc1NC(=O)c1cc(-c2ccc3c(c2)OCO3)on1	.	.	.	.
Cc1ccc(Cl)cc1N(CC(=O)N1CCOCC1)S(C)(=O)=O	.	74	.	.
Cc1ccc(NC(=O)CCN2C(=O)NC(C)(C)C2=O)cc1F	.	.	.	.
O=C(NC(=S)NNC(=O)c1cccs1)c1ccc(Br)o1	.	.	.	71
O=C(N/N=C\c1c(O)ccc2ccccc12)c1ccc(S(=O)(=O)N2CCCCC2)cc1	.	.	.	203
O=C(Nc1ccccn1)c1ccc2c(c1)S(=O)(=O)c1ccccc1C2=O	.	.	.	.
O=C(c1ccc(Cl)c([N+](=O)[O-])c1)N(Cc1ccco1)C1CCS(=O)(=O)C1 (stereo not given)	.	.	.	.
COc1ccc(C2c3c(-c4ccccc4O)n[nH]c3C(=O)N2Cc2ccco2)cc1 (stereo not given)	.	135.8	.	.
O=c1c(O)c(-c2cccs2)oc2ccccc12	.	.	.	107.7
SMILES	Cardiac RTF inh	CRFR2-BP antag	cardiac RTF act	CRFR2-BP ag
Cc1cccc(-c2cc(C(=O)NCc3ccccn3)c3ccccc3n2)c1	.	.	.	.
CN(CCOc1ccccc1)C(=O)C1CCC(=O)N(CCc2ccc(Cl)cc2)C1 (stereo not given)	.	.	.	.
CCN(CC)C(=O)c1c[nH]c2ccc(S(=O)(=O)Nc3cc(C)cc(C)c3)cc2c1=O	.	.	.	125.4
CN1C(=O)/C(=C/c2coc3ccc(O)cc3c2=O)SC1=S	.	.	.	.
CCOC(=O)C1(CC2CCCCO2)CCN(Cc2nccn2-c2cccc(C)c2)CC1 (stereo not given)	.	.	.	.
O=C(NCc1ccc(F)cc1)C(=O)NCC1OCCN1C(=O)c1ccc(Cl)cc1 (stereo not given)	.	59.7	.	.
COc1cc(C=C2C(=O)c3ccccc3C2=O)cc(OC)c1OC	.	88	.	.
CCN1/C(=C/c2ccc3cc(C)ccc3[n+]2CC)Sc2cc(C)c(C)cc21	.	.	36.4	183.8
CC(C)(C)c1ccc(C(=O)n2cnc3ccccc32)cc1	.	.	50	.
Cc1cc(C)n(CC(=O)NC2CCCCC2C)c(=O)c1C#N (stereo not given)	.	.	.	.

High-throughput results from PubChem BioAssay.
